Compound activity (PubChem BioAssay)
Most compounds without a hit are left out; they make up all but 19% or so of the library.
DT40 TDP1 no CPT: qHTS for Inhibitors of human tyrosyl-DNA phosphodiesterase 1 (TDP1): qHTS in cells in absence of CPT; DT40 Tdp1-/- hTDP1 cells, no CPT, ATP luminescence, 48 h; Potency, µM (top dose mostly 46.2 µM), usual class: inhibitors; actives 15% (n = 420,000); AID 686978, 2013; note: nearly all actives have a fitted effect of over 55% in size
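Growth of hTDP1-complemented DT40 Tdp1-knockout cells is measured by ATP luminescence after at least 48 hr compound exposure at 37 °C, with DMSO substituting for the 20 nM CPT used in the parallel screen.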
TDP1 cell CPT: growth inhibition of DT40 Tdp1-/-;hTDP1 cells with camptothecin (screen for TDP1 inhibitors) | actives 12% (n = 420,000) | Potency, µM (doses to about 46.2 µM), usual class: inhibitors | chicken DT40 Tdp1-/-;hTDP1 cells + 20 nM CPT, ATP luminescence, 48 h; note: nearly all actives have a fitted effect of over 55% in size
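Chicken DT40 Tdp1-/- cells complemented with human TDP1, 400 cells/well, exposed to compounds plus 20 nM camptothecin for at least 48 h at 37 C; viability read as ATP content by CellTiter-Glo luminescence.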
TDP1 inh: blocks human tyrosyl-DNA phosphodiesterase 1. Q9NUW8. recombinant TDP1, AlphaScreen DNA substrate cleavage. actives 0.28% (n = 350,000). Potency, µM (highest dose often 130 µM), hits mostly inhibitors. AID 485290; note: nearly all actives have a fitted effect of over 40% in size
Target sequence (Q9NUW8 whole entry, looked up): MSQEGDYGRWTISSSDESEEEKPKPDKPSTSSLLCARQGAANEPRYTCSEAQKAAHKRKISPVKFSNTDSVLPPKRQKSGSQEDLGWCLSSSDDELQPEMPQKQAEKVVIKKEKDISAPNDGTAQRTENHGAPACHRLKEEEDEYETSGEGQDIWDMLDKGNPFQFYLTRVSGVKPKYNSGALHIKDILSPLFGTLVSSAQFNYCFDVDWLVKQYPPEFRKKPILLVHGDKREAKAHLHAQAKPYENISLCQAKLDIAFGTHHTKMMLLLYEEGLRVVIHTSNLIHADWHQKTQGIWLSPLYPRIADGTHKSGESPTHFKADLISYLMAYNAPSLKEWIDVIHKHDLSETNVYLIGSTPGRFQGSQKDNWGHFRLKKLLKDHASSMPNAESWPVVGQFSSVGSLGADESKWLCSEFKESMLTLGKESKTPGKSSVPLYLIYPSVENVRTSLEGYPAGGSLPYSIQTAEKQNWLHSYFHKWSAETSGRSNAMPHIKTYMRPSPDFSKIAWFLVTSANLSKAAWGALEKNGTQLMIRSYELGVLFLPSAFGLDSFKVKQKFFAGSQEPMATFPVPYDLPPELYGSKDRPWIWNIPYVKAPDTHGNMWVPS
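Here, a 5' biotin and 3' phosphotyrosine-FITC DNA oligonucleotide reports Tdp1 activity: intact substrate bridges AlphaScreen beads, while cleavage leaves a 3' phosphate and drops signal. All incubations at room temperature.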
Gal4-VP16 FLuc: counter-screen for ROR gamma inhibitors: Gal4-VP16 reporter. Drosophila S2 Gal4-VP16 UAS-luciferase, luminescence, 20 h. Potency, µM (highest dose often 53.6 µM), hits mostly inhibitors. actives 3.5% (n = 310,000);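 note: Gal4-VP16 expression switched on by copper sulfate through the metallothionein promoter; nearly all actives have a fitted effect of over 50% in size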
RORgamma inh: blocks mouse ROR gamma transcriptional activity; P51450; Drosophila S2 Gal4-RORgamma UAS-luciferase reporter, 20 h; Potency, µM (top dose mostly 53.6 µM), usual class: inhibitors; actives 5.4% (n = 310,000); AID 2551; note: nearly all actives have a fitted effect of over 60% in size
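Luciferase reporter read in Schneider cells carrying Gal4-RORγ (mouse) and UAS-Photinus luciferase; cells given compound 1 h before 700 uM copper sulfate induction, then incubated 20 h at ambient temperature.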
Hits are given with their value; 0 = inactive; ? = inconclusive; - = no result shown; [ ] = remark or other dose. Calls come from the whole dose curve; as a rule, active = well fitted curve in the direction sought with a large enough effect; inconclusive = small, poorly fitted or top-dose-only effect, or another doubt; inactive = no such curve, though single readings can be large; an effect the other way counts as inactive or inconclusive.

SMILES	DT40 TDP1 no CPT	TDP1 cell CPT	TDP1 inh	Gal4-VP16 FLuc	RORgamma inh
CCOC(=O)c1c(C)nn(-c2ccc(NC(=O)/C=C/C(=O)O)cc2)c1C	1.46µM	0	-	0	0
N#C/C(=C/c1cc(Cl)c(O)c(Cl)c1)C(=O)N1CCCCC1	0	0	-	0	0
O=C(CNC(=O)c1ccccc1)OCC(=O)c1ccccc1	?	0	0	-	-
CCN(CC)C(=O)OCc1c(-c2cccc(OC)c2)ncc2ccccc12	?	0	0	-	-
Cc1cccc(C(=O)Oc2ccc(/C=N/O)cc2)c1	0	0	0	2µM	5.62µM
CCc1cccc(C)c1NC(=O)C1C2CCC(O2)C1C(=O)O (stereo not given)	0	0	0	0	0
CCCc1nc(SCc2cccnc2)c2c(=O)n(C)c(=O)n(C)c2n1	16µM	?	0	0	0
CCOC(=O)c1ccc(N2C(=O)c3n[nH]c(-c4ccco4)c3C2c2ccc(O)c(OC)c2)cc1 (stereo not given)	?	?	0	-	-
CC(C)NC(=O)COc1ccc(Cl)cc1Cl	0	?	0	0	0
Cc1ccc(NC(=O)CN(C)C(=O)c2cccnc2Nc2cccc(C(F)(F)F)c2)cc1	?	?	0	13µM	?
O=C(CCl)Nc1ccccc1Sc1ccc(Cl)cc1	?	21µM	0	0	?
CCOC(CNC(=O)c1ccc(N2CCc3ccccc32)c([N+](=O)[O-])c1)OCC	18µM	21µM	0	?	?
CC1(C)Cc2c(c(N3CCOCC3)nc3snc(N)c23)CO1	2.5µM	2.8µM	0	0	?
CNS(=O)(=O)c1cccc(C(=O)OCC(=O)N2c3ccccc3CC2C)c1 (stereo not given)	0	0	0	0	0
CCOC(=O)c1c(NC(=O)CN2C(=O)NC(C)(c3ccc(Cl)cc3)C2=O)sc(C(=O)NC)c1C (stereo not given)	12µM	23µM	0	0	0
CCOc1ccccc1CNC(=O)C(C)n1nc(C)c2c(C)n(-c3ccccc3)nc2c1=O (stereo not given)	?	23.1µM	0	0	0
O=C1CCc2cc(S(=O)(=O)NCCC(=O)N3CCN(c4cccc(Cl)c4)CC3)ccc2N1	10µM	26µM	0	0	0
CCN1C(=NCC2CC2)N[C@@H](c2ccccc2)C(C(=O)OC)=C1C	?	?	0	0	0
CCCCNc1c(-c2ccc(SC(C)CC)cc2)nc2ccc(Cl)cn12 (stereo not given)	29µM	?	-	-	-
Cc1ccccc1NC(=O)CSc1nnc(Cc2ccccc2)o1	0	0	0	0	0
CCC(=O)N1CCN(c2ccc(NC(=S)NC(=O)C(C)C)cc2)CC1	0	0	0	0	?
O=C(Nc1ccccc1)c1cccc(N2C(=O)C3C4C=CC(C5CC45)C3C2=O)c1 (stereo not given)	?	0	0	0	0
CCC/C(C#Cc1cc(OC)cc(OC)c1)=C1/c2ccccc2C(=O)N1c1ccccc1	?	26µM	0	-	-
O=C(CN1CCC(NC(=O)Nc2ccccc2)CC1)Nc1ccc([N+](=O)[O-])cc1	?	?	0	0	?
N#CC(C#N)C(c1ccsc1)c1c(-c2ccccc2)[nH][nH]c1=O (stereo not given)	?	?	0	0	0
SMILES	DT40 TDP1 no CPT	TDP1 cell CPT	TDP1 inh	Gal4-VP16 FLuc	RORgamma inh
CC(=O)Nc1cccc(NC(=O)CSc2ccc(-c3sc(-c4ccccc4)nc3C)nn2)c1	5.8µM	9.2µM	0	-	-
O=C(COC(=O)c1cc(Cl)ccc1O)NNC(=O)c1ccc([N+](=O)[O-])cc1	0	0	0[0.505 µM]	-	-
CC(C)C(NC(=O)CNC(=O)OC(C)(C)C)C(=O)NCc1ccc(Cl)cc1 (stereo not given)	0	0	0	0	0
CCOC(=O)c1c(C)n(-c2ccccc2)c2ccc(OC(=O)c3ccccc3NC(=O)C(C)(C)C)cc12	12µM	?	0[12.3 µM]	-	-
Cc1ccc2c(c1)N(C(=O)CCC(=O)Nc1ccccc1Br)CC(C)O2 (stereo not given)	?	?	-	0	0
COC(=O)CN1C(c2ccccc2)=Nc2ccc(Cl)cc2C1c1ccccc1 (stereo not given)	0	0	0	0	13µM
COC(=O)[C@@]1(Cc2ccc(F)cc2)[C@H]2c3cc(C(=O)N4CCCC4)n(CCCNc4ncc(C(F)(F)F)cc4Cl)c3C[C@H]2CN1C(=O)c1ccccc1	16µM	?	0	0	0
CC1(OC(=O)C2CCCC2)C(=O)C=C2C=C(c3ccsc3)N(Cc3ccccc3)C=C2C1=O (stereo not given)	18µM	?	0[21 µM]	0	0
CC(/C=C/c1ccccc1F)=N\NC(=O)c1ccccc1	?	?	0	7.08µM	3.16µM
COc1ccc(-n2ncc(C(=O)NC3CC3)c2C2CCN(C(=O)OC(C)(C)C)CC2)cc1	0	0	0	0	0
CCC(C)NC(=O)CCc1c(C)nc2c(c(C)nn2-c2ccccc2)c1C (stereo not given)	23µM	10µM	-	0	0
CCC(C)Nc1c2c(nc3c(-c4ccccc4)c(C)nn13)CCC2 (stereo not given)	?	?	0	0	10µM
